Holding throughout (assay): PBM binding z-score (relative to random genomic background probes); higher = stronger binding; sequences stand for … in GC…GCGATTGACAGCGTAGAATGAAGG
Experiment [1] concerns FXR:RXRa (NR concentration 270 nM, RXRa partner concentration 90 nM). A digest of the protocol:
(§1)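 Each nuclear receptor dimer, without ligand, was incubated for 1 h on custom Agilent 4×180K protein-binding microarrays. Binding was detected with antibodies against each partner (one per run), and scanned fluorescence was regression-normalized. The binding z-scores are referenced to random human genomic background probes.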

Experiment [2] relates to LXRa:RXRa (NR concentration 270 nM, RXRa partner concentration 90 nM). A digest of the protocol: as §1
For experiment [3], the system named is LXRa homodimer (NR concentration 270 nM). In outline: as §1
Experiment [4] deals with LXRb:RXRa (NR concentration 270 nM, RXRa partner concentration 90 nM). A digest of the protocol: as §1
Experiment [5] concerns LXRb homodimer (NR concentration 270 nM). In outline:
as §1

Experiment [6] concerns PPARa:RXRa (NR concentration 270 nM, RXRa partner concentration 90 nM). A digest of the protocol: as §1
The test system of experiment [7] is PPARg:RXRa (NR concentration 180 nM, RXRa partner concentration 90 nM). In outline:
as §1

For experiment [8], the system named is PPARg:RXRa 270nM:90nM, anti-RXR (NR concentration 270 nM, RXRa partner concentration 90 nM). A digest of the protocol: as §1
Experiment [9] relates to PPARg:RXRa 30nM:10nM, anti-RXR (NR concentration 30 nM, RXRa partner concentration 10 nM). A digest of the protocol: as §1
Experiment [10] relates to PPARg:RXRa 90nM:30nM, anti-RXR (NR concentration 90 nM, RXRa partner concentration 30 nM). In outline: as §1
In experiment [11] the test system is PPARg:RXRa DBDmut IVT, anti-RXR (DBD mutation: RXRa K156A/R161A, NR concentration 270 nM, RXRa partner concentration 90 nM). In outline:
as §1

The subject of experiment [12] is PPARg:RXRa IVT, anti-PPARg (NR concentration 270 nM, RXRa partner concentration 90 nM). A digest of the protocol:
as §1

The test system of experiment [13] is PPARg DBDmut:RXRa IVT, anti-PPARg (DBD mutation: PPARg1 K132A/R137A, NR concentration 270 nM, RXRa partner concentration 90 nM). In outline: as §1
The test system of experiment [14] is PPARg DBDmut IVT, anti-PPARg (DBD mutation: PPARg1 K132A/R137A, NR concentration 270 nM). In outline:
as §1

The subject of experiment [15] is PPARg homodimer (NR concentration 180 nM). In outline: as §1
The test system of experiment [16] is PXR:RXRa (NR concentration 270 nM, RXRa partner concentration 90 nM). A digest of the protocol: as §1
In experiment [17] the test system is PXR homodimer (NR concentration 270 nM). In outline: as §1
Experiment [18] has as its system RARa:RXR (NR concentration 270 nM, RXRa partner concentration 90 nM). A digest of the protocol:
as §1

Experiment [19] deals with RARa homodimer (NR concentration 270 nM). A digest of the protocol: as §1
For experiment [20], the system named is RARb:RXRa (NR concentration 270 nM, RXRa partner concentration 90 nM). In outline:
as §1

For the sequence TTACCAAGGTGAAGGGCGTTGATCCCTCTGTAGA, the PBM binding z-score in experiment [1] was 0.622; in experiment [2], 0.629; in experiment [3], -0.192; in [4], 0.495; in [5] it was -0.575; in experiment [6], 1.47. Moreover, the PBM binding z-score came to 0.846 in experiment [7]; 2.19 in [8]; 0.835 in experiment [9]; 1.69 in experiment [10]; 1.73 in [11]; 2.43 in [12]. Also, the PBM binding z-score is -0.0766 in [13]; -0.0935 in experiment [14]; 0.279 in experiment [15]; 0.365 in experiment [16]; -0.351 in experiment [17]; 0.762 in [18]. Moreover, the PBM binding z-score in experiment [19] is -0.0384; in experiment [20] it was 1.64.

As to CCTACTGGGCCAAATAGGTCATTGATGCCGATAA, the PBM binding z-score in experiment [1] was 1.09; in experiment [2], 1.66; in experiment [3], 0.941; in experiment [4] it was 1.91; in experiment [5] it was -0.592; in experiment [6] it was 3.18. For the same sequence, the PBM binding z-score came out at 2.07 in experiment [7]; 2.92 in experiment [8]; 0.838 in experiment [9]; 2.18 in experiment [10]; 4.31 in experiment [11]; 4.63 in [12]. Besides, the PBM binding z-score was 0.236 in [13]; -0.456 in [14]; 1.27 in [15]; 1.88 in experiment [16]; 0.588 in experiment [17]; 2.32 in [18]. For the same sequence, the PBM binding z-score in experiment [19] was 0.564; in experiment [20] it was 2.23.

Turning to CCTCGGAAGACAACAGGAGGTCAGAGCTGCCAGA, the PBM binding z-score in [1] was 0.802; in experiment [2], 1.66; in [3], 1.65; in experiment [4], 1.31; in experiment [5] it was -0.201; in experiment [6], 1.62. Besides, the PBM binding z-score is 0.36 in experiment [7]; 0.247 in experiment [8]; -0.599 in experiment [9]; -0.387 in experiment [10]; -0.389 in experiment [11]; -0.416 in experiment [12]. The PBM binding z-score in experiment [13] was -0.399; in experiment [14], -1.87; in [15] it was 1.38; in experiment [16], 1.62; in experiment [17], 0.458; in [18], 2.01. Further, the PBM binding z-score is 0.559 in experiment [19] and 1.81 in experiment [20].

With CGTCAAAGTTCAACTAAGGGAACGTAAAGCACGC, the PBM binding z-score in experiment [1] worked out at 6.99; in experiment [2], 6.08; in [3], 3.68; in experiment [4] it was 3.74; in experiment [5] it was 1.85; in [6] it was 4.93. Further, the PBM binding z-score came out at 4.78 in experiment [7]; 5.73 in experiment [8]; 1.94 in experiment [9]; 4.2 in experiment [10]; 0.0961 in [11]; 1.71 in experiment [12]. For the same sequence, the PBM binding z-score turned out to be 0.646 in experiment [13]; 0.162 in [14]; 2.6 in [15]; 4.91 in [16]; 3.23 in experiment [17]; 3.84 in experiment [18]. For the same sequence, the PBM binding z-score was 1.55 in experiment [19] and 5.25 in experiment [20].

Take GGATCGAGGGCATTCGAGTTGATAGCATGGCGAT: the PBM binding z-score was 0.788 in experiment [1]; 1.56 in experiment [2]; -0.155 in experiment [3]; -0.0829 in experiment [4]; -0.428 in [5]; 1.47 in experiment [6]. The PBM binding z-score in experiment [7] is 0.73; in experiment [8], 0.681; in experiment [9], -0.121; in experiment [10] it was 0.313; in experiment [11], 2.58; in experiment [12], 2.38. For the same sequence, the PBM binding z-score was -0.372 in experiment [13]; -0.843 in [14]; 0.175 in experiment [15]; 3.64 in experiment [16]; 1.17 in [17]; 1.16 in experiment [18]. Moreover, the PBM binding z-score is -0.556 in experiment [19] and 1.83 in [20].

Turning to CCTACCGGGCCAAAAAGGTCATTGATGCCGATAA, the PBM binding z-score amounted to 3.51 in experiment [1]; 4.28 in experiment [2]; 3.75 in experiment [3]; 4.21 in experiment [4]; 0.286 in experiment [5]; 4.55 in experiment [6]. Also, the PBM binding z-score in [7] is 1.69; in [8], 3; in experiment [9] it was 0.292; in experiment [10], 1.97; in [11], -0.0213; in experiment [12], 1.89. The PBM binding z-score is -0.195 in experiment [13]; -1.09 in [14]; 3.48 in [15]; 5 in experiment [16]; 5.72 in [17]; 5.47 in experiment [18]. Also, the PBM binding z-score was determined as 1.6 in experiment [19] and 3.96 in [20].

As to ATTTGTAGGTTAAGGGTCATTCAGGTTGGTTCGC, the PBM binding z-score in experiment [1] stood at 5.48; in experiment [2], 5.5; in experiment [3], 4.38; in experiment [4], 4.97; in experiment [5], 2.76; in experiment [6] it was 6.21. Besides, the PBM binding z-score in experiment [7] was 11.5; in experiment [8] it was 9.95; in experiment [9], 11.8; in experiment [10], 12.1; in experiment [11], 6.4; in [12], 7.15. The PBM binding z-score in [13] amounted to 4.62; in experiment [14] it was 2.85; in experiment [15], 7.55; in experiment [16], 5.87; in [17] it was 3.82; in [18], 6.91. For the same sequence, the PBM binding z-score in experiment [19] was found to be 4.5; in [20], 3.9.

The values are drawn from the supplement of paper PMC6555819.
